# In PubChem BioAssay (Tox21):
# Results filed as inconclusive are left out. Calls of active or inactive are those of the source. Calls come from the whole dose curve; as a rule, active = well fitted inhibition curve with a large enough effect in the repeat runs; inconclusive = weak or mixed curves; inactive = flat fitted curve, though single readings scatter.
# Test: qHTS assay to identify small molecule HDAC inhibitors (AID 1259364); note: nearly all actives have a fitted effect of over 45% in size; for activity change, negative = inhibition: top concentration of the series differs between compounds
# Details: HCT-116 HDAC-Glo I/II luminescence, 2 h; series mostly up to 92.4 µM; activity change, negative = inhibition: at the top concentration
# Source text: U.S. Tox21 Program National Center for Advancing Translational Sciences [NCATS] NIH Chemical Genomics Center [NCGC] U.S. Environmental Protection Agency [EPA] National Institutes of Environmental Health Sciences [NIEHS] National Toxicology Program [NTP] U.S. Food and Drug Administration [FDA] Tox21 Assay Overview: Histone deacetylases (HDACs) are a group of epigenetic enzymes that regulate gene expression by histone deacetylation. HDACs are capable of introducing epigenetic modifications and such aberrations contribute to the onset and progression of several human diseases, thus making HDACs a popular therapeutic target. For identifying endogenous class I/II HDAC inhibitors a homogenous, luminogenic HDAC I/II cell based assay was used to measure the relative activity of class I and II HDACs from cells. Wild type HCT-116 cells were used to screen Tox21 libraries for identifying class I/II HDAC inhibitors.
# Tox21 Assay Protocol Summary: HCT-116 cells were dispensed at 1,500 per well in 5uL of culture medium into white solid bottom 1536-well plates (Greiner Bio-One, Monroe, NC) using a Multidrop Combi (Thermo Scientific, Waltham, MA) dispenser. The assay plates were incubated at 37 C and 5% CO2 for an overnight, and then 23nL of compounds dissolved in DMSO and positive control were transferred using a Pintool station (Wako, San Diego, CA). The assay plates were incubated at 37C and 5% CO2 for 2hr. After compound treatment, 4uL of HDAC-Glo reagent (Promega Corporation, Madison, WI) was added to each well of the assay plates using Flying Reagent Dispenser (FRD, Aurora Discovery, San Diego, CA) and incubated the assay plates at room temperature for 30min. The luminescence signal was quantified using a ViewLux plate reader (Perkin Elmer, Shelton, CT).
# % is set by controls: 0 for no effect and ±100 for the full control effect; potency is the fitted concentration of half-maximal effect.
SMILES,"activity change, negative = inhibition",Potency
CCCCP(CCCC)CCCC,0.854% (inactive),
COC(=O)C1=CCCN(C)C1,-12.7% [at 42.5 µM] (inactive),
CC(C=O)Cc1ccc2c(c1)OCO2 (stereo not given),1.85% (inactive),
O=C1OC(c2ccc(O)c(S(=O)(=O)O)c2)(c2ccc(O)c(S(=O)(=O)O)c2)c2c(Br)c(Br)c(Br)c(Br)c21,2.66% [at 42.5 µM] (inactive),
COc1cc(C[C@@H](C)N)c(OC)cc1C,4.78% (inactive),
CC1(C)CON(Cc2ccccc2Cl)C1=O,-1.94% (inactive),
O=CNC(N1CCN(C(NC=O)C(Cl)(Cl)Cl)CC1)C(Cl)(Cl)Cl (stereo not given),0.698% (inactive),
CN1CCC(O)(c2ccc(F)cc2)C(C(=O)c2ccc(F)cc2)C1 (stereo not given),0.185% [at 42.5 µM] (inactive),
COc1ccc2c(c1OC)CN1CCc3cc4c(cc3C1C2)OCO4 (stereo not given),1.42% [at 42.5 µM] (inactive),
CCCSP(=O)(OCC)Oc1ccc(Br)cc1Cl (stereo not given),2.77% [at 42.5 µM] (inactive),
N#CCNCC#N,1.47% (inactive),
N#Cc1c(Cl)cccc1Cl,3.79% (inactive),
CCOC(=O)C1(c2ccccc2)CCN(CCc2ccc(N)cc2)CC1,-3.11% [at 42.5 µM] (inactive),
C#CCN1C(=O)COc2cc(F)c(N3C(=O)C4=C(CCCC4)C3=O)cc21,-14.7% (inactive),
CCNc1nc(NC(C)C)nc(OC)n1,1.44% (inactive),
CCC(Cl)[N+](=O)[O-] (stereo not given),-9.35% (inactive),
CCOc1nc(C(Cl)(Cl)Cl)ns1,-0.713% (inactive),
CC(C)COP(=O)(OCC(C)C)OCC(C)C,-0.89% (inactive),
CNC(=O)N(C)c1nc2ccccc2s1,,545 nM (active)
COc1cc2c(cc1OC)[C@@]13CCN4CC5=CCO[C@H]6CC(=O)N2[C@H]1[C@H]6[C@H]5C[C@H]43,0.65% (inactive),

SMILES,"activity change, negative = inhibition",Potency
C[N+](=O)[O-],-3.12% (inactive),
O=C(Nc1ccccc1)N(Cc1ccc(Cl)cc1)C1CCCC1,-18.7% (inactive),
Nc1n[nH]c(N)n1,3.15% (inactive),
O=C1CN2CCOC2(c2ccccc2Cl)c2cc(Cl)ccc2N1 (stereo not given),2.11% [at 42.5 µM] (inactive),
ClC(Cl)C(Cl)Cl,3.62% (inactive),
COCC(=O)N(c1c(C)cccc1C)N1CCOC1=O,-0.631% (inactive),
ClC(Br)Br,5.8% (inactive),
O=C1CN=C(c2ccccc2)c2cc([N+](=O)[O-])ccc2N1,4.07% [at 42.5 µM] (inactive),
CCC#N,2.68% (inactive),
OC(c1ccccc1)(c1ccccc1)C1CCNCC1,0.414% [at 42.5 µM] (inactive),
CC(=O)C(Cl)Cl,1.19% (inactive),
CN(N=O)C(N)=O,-2.09% (inactive),
O=C1OC(CCN2CCCCC2)OC1(c1ccccc1)c1ccccc1 (stereo not given),-0.0197% [at 42.5 µM] (inactive),
CCOP(=S)(OCC)SCSc1ccc(Cl)cc1,-0.706% (inactive),
CC(C(=O)c1ccccc1)N(C)C (stereo not given),5.53% [at 42.5 µM] (inactive),
Cc1coc2c1CCC(C)C2 (stereo not given),7.02% (inactive),
CCCCCCBr,4.71% (inactive),
CC1(C)C(=O)NC(=O)NC1=O,3.33% (inactive),
CC(C)(C)C(=O)C(Oc1ccc(Cl)cc1)n1cncn1 (stereo not given),0.619% (inactive),
CC(N)=S,-2.61% (inactive),
